From PubChem BioAssay (NCATS)
Several values for one entry are separate records, joined by “and”; a condition that tells them apart may be missing. Equal entries are not always repeated. Inconclusive results are not listed. Activity calls are given as the source filed them. Unless noted, the call rests on the fitted dose curve; in most records, active means well fitted curve in either direction with a large enough effect (not every such curve was filed as active); inconclusive means small, poorly fitted or top-dose-only effect, or another doubt; inactive means flat fitted curve, though single readings scatter.

Legend:
[1] = target: Cytochrome P450 1A2 (Homo sapiens) (UniProt P05177); experiment: p450-cyp1a2 (AID 410; calls by dose curve; further: potency means the concentration at half of the fitted maximal effect;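 on activity change, negative = inhibition: -100% = full effect of reference inhibitor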)
Chain of Cytochrome P450 1A2 (Homo sapiens) (P05177 whole entry, looked up): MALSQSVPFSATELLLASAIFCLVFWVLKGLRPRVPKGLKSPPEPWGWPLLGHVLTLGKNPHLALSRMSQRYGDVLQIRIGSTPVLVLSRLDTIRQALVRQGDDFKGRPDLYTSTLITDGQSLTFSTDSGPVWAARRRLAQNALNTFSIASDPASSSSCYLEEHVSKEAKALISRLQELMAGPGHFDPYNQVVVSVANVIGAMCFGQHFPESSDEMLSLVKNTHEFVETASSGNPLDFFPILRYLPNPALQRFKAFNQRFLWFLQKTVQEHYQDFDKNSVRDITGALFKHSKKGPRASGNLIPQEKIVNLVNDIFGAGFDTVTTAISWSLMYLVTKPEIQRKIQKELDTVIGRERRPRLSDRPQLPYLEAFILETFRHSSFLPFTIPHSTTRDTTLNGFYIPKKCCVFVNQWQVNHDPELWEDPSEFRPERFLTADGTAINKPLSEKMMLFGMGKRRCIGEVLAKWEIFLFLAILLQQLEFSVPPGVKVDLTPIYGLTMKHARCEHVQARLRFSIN
In short: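 20nM CYP1A2, 100uM Luciferin-ME (=Km), 100mM KPO4; cpd 10 min RT; +NADPH regen, 60 min RT; stop/detect 20 min; luminescence. Normalized to furafylline 57 uM = full inhibition.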

[2] = NFAT Signaling Pathway (AID 444); settings: Jurkat NFAT-bla M1, carbachol, beta-lactamase ratio, 5 h; at 7.69 µM (top of the series) unless noted;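 further: carbachol stimulus at about its EC50 of 1 µM final; on the % scale 0 is the no-effect control and ±100 the full control effect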
In short: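 Jurkat cells with NFAT-driven β-lactamase reporter and co-expressed M1 receptor, stimulated with carbachol (final 1 uM, ~EC50), compound titration, 5 h at 37 °C. CCF4 loaded 1 h at RT; 460/530 nm ratio gave %activity and AC50.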

[3] = target: Glucocorticoid receptor (Homo sapiens) (UniProt P04150); experiment: GR-GFP Redistribution (AID 450;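 active means compounds whose dose series gives a full or clear partial fitted curve of increased nuclear translocation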; further: potency means the concentration at half of the fitted maximal effect); settings: U2OS GR-GFP nuclear translocation, laser cytometry, 2 h
Chain of Glucocorticoid receptor (Homo sapiens) (P04150 whole entry, looked up, the tested form may be a part): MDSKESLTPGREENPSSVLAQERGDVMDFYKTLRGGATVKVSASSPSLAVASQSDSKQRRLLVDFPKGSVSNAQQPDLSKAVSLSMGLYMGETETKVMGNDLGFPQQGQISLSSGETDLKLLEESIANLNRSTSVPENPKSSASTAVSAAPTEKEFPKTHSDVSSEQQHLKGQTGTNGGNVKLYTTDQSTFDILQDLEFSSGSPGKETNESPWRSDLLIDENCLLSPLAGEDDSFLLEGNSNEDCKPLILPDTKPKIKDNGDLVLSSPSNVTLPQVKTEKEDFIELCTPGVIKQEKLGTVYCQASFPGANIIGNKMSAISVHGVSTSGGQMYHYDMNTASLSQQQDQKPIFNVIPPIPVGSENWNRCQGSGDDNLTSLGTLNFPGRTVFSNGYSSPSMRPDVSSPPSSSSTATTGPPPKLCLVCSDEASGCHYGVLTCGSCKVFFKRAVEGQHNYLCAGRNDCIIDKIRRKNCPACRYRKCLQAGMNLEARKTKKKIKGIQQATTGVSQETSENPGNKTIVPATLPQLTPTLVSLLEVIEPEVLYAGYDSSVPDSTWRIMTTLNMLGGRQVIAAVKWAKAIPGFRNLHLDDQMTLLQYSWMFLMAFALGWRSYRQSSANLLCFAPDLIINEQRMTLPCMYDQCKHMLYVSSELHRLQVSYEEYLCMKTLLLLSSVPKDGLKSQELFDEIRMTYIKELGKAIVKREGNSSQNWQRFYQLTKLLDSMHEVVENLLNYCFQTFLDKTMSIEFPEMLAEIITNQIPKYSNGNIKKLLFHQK

[4] = target: Glucocorticoid receptor (Homo sapiens) (UniProt P04150); experiment: GR-EFC Redistribution (AID 451; calls by dose curve; further: potency means the concentration at half of the fitted maximal effect); settings: CHO-K1 GR-EFC translocation, beta-gal luminescence, 2 h
In short: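 CHO-K1 cells expressing nuclear EA and GR-ED fragments of b-gal; compounds titrated up to 46 uM final, 2 h at 37 C. GR nuclear translocation read as complemented b-gal luminescence after 1 h RT detection.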

[5] = target: Mitogen-activated protein kinase 10 (Mus musculus) (UniProt Q61831); experiment: JNK3 AlphaScreen Assay (AID 530);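 further: kinase came from lysate of stimulated human HepG2 cells; signal reports phosphorylation of biotinylated GST-cJun 1-79 at Ser73 with 10 µM ATP; on the % scale 0 is the no-effect control and ±100 the full control effect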
In short: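 HepG2 lysate (IL-1b/TNFa pre-activated) + biotin-GST-cJun 1-79 + anti-pSer73 cJun; cpd titration, 15 min RT; ATP 10 uM start; Tris pH 7.6, MgCl2, DTT, vanadate; beads in EDTA buffer; AlphaScreen.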

[6] = target: 3',5'-cyclic-AMP phosphodiesterase 4B (Homo sapiens) (UniProt Q07343); experiment: qHTS Assay for Inhibitors of PDE-IV (AID 607; active means well fitted activation curve with a large enough effect in the main read-out, with a control signal flat, not every such curve was filed as active; further: % of control where 0% means no effect)
Chain of 3',5'-cyclic-AMP phosphodiesterase 4B (Homo sapiens) (Q07343 whole entry, looked up): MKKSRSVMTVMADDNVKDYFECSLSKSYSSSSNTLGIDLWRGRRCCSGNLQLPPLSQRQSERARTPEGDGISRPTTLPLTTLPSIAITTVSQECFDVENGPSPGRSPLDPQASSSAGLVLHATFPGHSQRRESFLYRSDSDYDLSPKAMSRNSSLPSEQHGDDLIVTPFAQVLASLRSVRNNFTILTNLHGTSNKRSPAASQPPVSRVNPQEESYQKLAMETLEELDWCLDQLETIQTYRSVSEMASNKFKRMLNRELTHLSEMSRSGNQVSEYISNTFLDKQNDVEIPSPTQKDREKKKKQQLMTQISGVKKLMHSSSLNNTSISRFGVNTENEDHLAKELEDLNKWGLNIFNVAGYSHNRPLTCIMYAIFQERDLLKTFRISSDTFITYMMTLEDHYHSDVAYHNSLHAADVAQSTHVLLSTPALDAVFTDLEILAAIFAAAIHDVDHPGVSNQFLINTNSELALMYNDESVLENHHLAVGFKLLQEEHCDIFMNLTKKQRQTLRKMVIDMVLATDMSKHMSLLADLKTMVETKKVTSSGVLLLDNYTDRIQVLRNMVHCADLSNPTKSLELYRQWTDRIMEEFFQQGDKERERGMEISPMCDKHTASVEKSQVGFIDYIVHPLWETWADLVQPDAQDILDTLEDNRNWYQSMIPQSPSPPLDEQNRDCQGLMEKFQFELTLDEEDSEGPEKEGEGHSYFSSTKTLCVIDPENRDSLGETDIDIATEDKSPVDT
In short: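 Cell-based read-out of cAMP via a modified cyclic nucleotide-gated channel and membrane potential dye (535/590 nm) in HEK293 cells expressing PDE4 endogenously. Compounds tested up to 22.9 uM final; 100 uM RO 20-1724 reference.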

[7] = target: Guanine nucleotide-binding protein G(i) subunit alpha-1 (Homo sapiens) (UniProt P63096); experiment: qHTS Assay for Inhibitors of RGS12 GoLoco Motif Activity (Green Fluorophore) (AID 879; active means well fitted curve in the direction sought with a large enough effect; an effect the other way counts as inactive or inconclusive;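 further: 0% = labeled peptide with Gαi1 and full inhibition = labeled peptide alone without protein; negative values mean loss of peptide binding seen as reduced polarization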)
Chain of Guanine nucleotide-binding protein G(i) subunit alpha-1 (Homo sapiens) (P63096 whole entry, looked up): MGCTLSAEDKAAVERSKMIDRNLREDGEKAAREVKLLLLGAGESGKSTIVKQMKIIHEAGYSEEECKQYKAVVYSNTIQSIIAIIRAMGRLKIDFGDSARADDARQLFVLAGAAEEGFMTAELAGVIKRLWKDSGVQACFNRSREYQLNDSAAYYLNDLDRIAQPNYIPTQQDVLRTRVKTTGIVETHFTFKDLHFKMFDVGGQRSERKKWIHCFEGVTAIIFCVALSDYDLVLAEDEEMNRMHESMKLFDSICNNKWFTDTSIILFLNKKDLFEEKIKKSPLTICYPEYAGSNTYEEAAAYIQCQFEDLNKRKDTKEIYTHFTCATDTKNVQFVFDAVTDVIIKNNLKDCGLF
In short: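 A drop in FITC polarization marked displacement of the FITC-tagged RGS12 GoLoco peptide (10 nM) from Gαi1 (50 nM). Compounds were incubated 10 min at room temperature in Tris pH 7.5 buffer containing 150 mM NaCl, 0.1 mM GDP and 0.05% NP40; unlabeled peptide titration served as control.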

[8] = target: Cytochrome P450 2C9 (Homo sapiens) (UniProt P11712); experiment: qHTS Assay for Inhibitors and Substrates of Cytochrome P450 2C9 (AID 883; active means well fitted curve in the direction sought with a large enough effect; an effect the other way counts as inactive or inconclusive; further: on the % scale 0 is the no-effect control and ±100 the full control effect; nearly all actives have a fitted effect of over 60% in size)
In short: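 Signal: luciferase luminescence reporting luciferin produced by CYP2C9. Conditions: 10nM enzyme, Luciferin-H 100uM at KM, 25mM KPO4, 37C, 60 min NADPH-driven reaction. Reference: 57uM sulphaphenazole as 100% inhibition.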

[9] = target: Cytochrome P450 3A4 (Homo sapiens) (UniProt P08684); experiment: qHTS Assay for Activators of Cytochrome P450 3A4 (AID 885; active means well fitted curve in the direction sought with a large enough effect; an effect the other way counts as inactive or inconclusive; further: nearly all actives have a fitted effect of over 65% in size; further: potency means the concentration at half of the fitted maximal effect)
Chain of Cytochrome P450 3A4 (Homo sapiens) (P08684 whole entry, looked up): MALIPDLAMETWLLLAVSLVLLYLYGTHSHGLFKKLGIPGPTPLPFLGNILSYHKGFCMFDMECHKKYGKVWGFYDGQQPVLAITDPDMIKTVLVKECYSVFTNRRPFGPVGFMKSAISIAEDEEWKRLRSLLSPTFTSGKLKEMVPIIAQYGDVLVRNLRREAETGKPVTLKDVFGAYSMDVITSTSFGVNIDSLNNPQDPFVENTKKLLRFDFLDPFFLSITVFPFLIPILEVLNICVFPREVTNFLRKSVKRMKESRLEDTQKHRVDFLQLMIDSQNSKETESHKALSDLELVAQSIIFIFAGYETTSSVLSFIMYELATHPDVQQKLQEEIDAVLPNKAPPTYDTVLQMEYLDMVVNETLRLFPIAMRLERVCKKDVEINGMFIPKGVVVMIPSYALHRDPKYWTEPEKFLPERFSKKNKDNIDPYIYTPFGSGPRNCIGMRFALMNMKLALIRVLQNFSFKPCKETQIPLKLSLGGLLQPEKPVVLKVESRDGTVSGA
In short: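 Luminescent readout of luciferin formed from 25 uM Luciferin-PPXE (KM level) by 20 nM CYP3A4 in 200 mM KPO4, with 60 min NADPH-driven reaction at room temperature after 10 min compound exposure. Ketoconazole (57 uM) defined 100% inhibition.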

[10] = qHTS Assay for Identification of Small Molecule Agonists for Thrombopoietin (TPO) Signaling Pathway (AID 917; active means well fitted curve in the direction sought with a large enough effect; an effect the other way counts as inactive or inconclusive; further: on the % scale 0 is the no-effect control and ±100 the full control effect)
In short: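 Ba/F3 (mouse) + hTPO receptor + GpIIb-promoter luciferase; IL-3 withdrawn overnight; compound + 26 pM TPO (EC50), 24 hrs, 37 C, 5% CO2; Steadylite luminescence, 10 min RT.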

[11] = target: Muscarinic acetylcholine receptor M1 (Rattus norvegicus) (UniProt P08482); experiment: qHTS Assay for Antagonists of Acetylcholine Muscarinic M1 Receptor: Kinetic Measurement of Intracellular Calcium Response (AID 943; active means well fitted curve in the direction sought with a large enough effect; an effect the other way counts as inactive or inconclusive; further: nearly all actives have a fitted effect of over 75% in size; further: potency means the concentration at half of the fitted maximal effect;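 on activity change, negative = inhibition: Fluo-4 calcium signal as peak divided by basal fluorescence over 4 min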)
Chain of Muscarinic acetylcholine receptor M1 (Rattus norvegicus) (P08482 whole entry, looked up): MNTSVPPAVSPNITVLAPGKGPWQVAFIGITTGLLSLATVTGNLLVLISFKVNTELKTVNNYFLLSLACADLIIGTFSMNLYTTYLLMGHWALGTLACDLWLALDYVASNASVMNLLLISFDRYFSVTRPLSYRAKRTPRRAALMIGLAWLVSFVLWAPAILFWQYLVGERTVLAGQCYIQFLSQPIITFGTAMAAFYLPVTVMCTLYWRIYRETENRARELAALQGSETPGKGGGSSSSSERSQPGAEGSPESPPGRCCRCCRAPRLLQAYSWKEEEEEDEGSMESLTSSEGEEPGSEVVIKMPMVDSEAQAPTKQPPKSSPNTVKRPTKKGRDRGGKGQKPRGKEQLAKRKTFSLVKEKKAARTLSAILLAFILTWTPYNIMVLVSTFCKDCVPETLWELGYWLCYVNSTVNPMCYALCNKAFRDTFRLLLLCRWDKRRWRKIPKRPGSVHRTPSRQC
In short: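 Read-out: peak over basal Fluo-4 fluorescence, kinetic at 1 Hz for 4 min after EC80 carbachol (100 nM final). Rat M1-CHO cells, dye loaded 1 h at 37C, compound added 10 min before agonist.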

[12] = target: Pyruvate kinase PKM (Homo sapiens) (UniProt P14618); experiment: qHTS Assay for Activators of Human Muscle Pyruvate Kinase (AID 954; active means well fitted curve in the direction sought with a large enough effect, not every such curve was filed as active;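 further: 0% = uninhibited enzyme and -100% = no enzyme or full thiadiazolimine inhibition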)
Chain of Pyruvate kinase PKM (Homo sapiens) (P14618 whole entry, looked up): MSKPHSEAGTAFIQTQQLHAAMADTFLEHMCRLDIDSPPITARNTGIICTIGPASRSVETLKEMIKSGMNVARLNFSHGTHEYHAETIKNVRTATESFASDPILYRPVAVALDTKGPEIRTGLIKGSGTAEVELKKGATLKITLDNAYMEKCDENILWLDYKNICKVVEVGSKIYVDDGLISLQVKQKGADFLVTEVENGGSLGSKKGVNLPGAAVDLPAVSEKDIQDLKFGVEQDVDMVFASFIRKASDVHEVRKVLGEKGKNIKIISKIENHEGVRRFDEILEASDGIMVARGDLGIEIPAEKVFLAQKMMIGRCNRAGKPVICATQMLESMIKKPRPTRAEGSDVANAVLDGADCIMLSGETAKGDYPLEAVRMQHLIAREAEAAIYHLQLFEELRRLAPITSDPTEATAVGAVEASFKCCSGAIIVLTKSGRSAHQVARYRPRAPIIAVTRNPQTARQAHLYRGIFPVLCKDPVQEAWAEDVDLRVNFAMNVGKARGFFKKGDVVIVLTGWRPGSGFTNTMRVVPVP
In short: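 ATP production by PKM2 detected via luciferase luminescence after 1 h room-temperature reaction (0.1 nM enzyme, PEP at Km 0.5 mM, ADP 0.1 mM, pH 7.2 imidazole buffer). Inhibition scaled to no-enzyme control; activation referenced to 0.3 nM enzyme wells.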

[13] = target: Alpha-galactosidase A (Homo sapiens) (UniProt P06280); experiment: Counterscreen for Glucocerebrosidase Inhibitors: qHTS Assay for Human alpha-Galactosidase at pH 4.5 (AID 992; active means well fitted curve in the direction sought with a large enough effect; an effect the other way counts as inactive or inconclusive; further: 0% is about no effect)
Chain of Alpha-galactosidase A (Homo sapiens) (P06280 whole entry, looked up): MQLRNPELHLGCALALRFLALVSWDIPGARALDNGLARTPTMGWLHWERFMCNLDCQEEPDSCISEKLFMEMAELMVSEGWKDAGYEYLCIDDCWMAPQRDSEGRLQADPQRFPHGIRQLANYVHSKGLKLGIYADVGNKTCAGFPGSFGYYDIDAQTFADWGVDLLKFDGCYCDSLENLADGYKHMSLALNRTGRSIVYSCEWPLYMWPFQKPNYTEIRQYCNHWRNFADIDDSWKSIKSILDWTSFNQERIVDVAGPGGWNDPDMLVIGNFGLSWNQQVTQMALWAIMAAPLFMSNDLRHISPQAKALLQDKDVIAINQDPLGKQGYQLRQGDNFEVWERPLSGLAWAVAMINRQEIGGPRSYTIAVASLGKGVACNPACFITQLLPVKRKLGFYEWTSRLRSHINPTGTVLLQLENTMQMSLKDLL
In short: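 Fluorogenic 1536-well qHTS at pH 4.5 (citrate, Tween-20): 2 nM enzyme, 80 uM 4-MU-alpha-galactoside, 20 min room temperature, NaOH/glycine stop. Titration 0.7 nM to 77 uM, data normalized to no-enzyme and full-activity controls, Hill-fitted AC50.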

[14] = target: alpha-glucosidase (Oryza sativa, rice) (UniProt Q653V4); experiment: Counterscreen for Glucocerebrosidase Inhibitors: qHTS Assay for Rice alpha-Glucosidase at pH 5.0 (AID 997; active means well fitted curve in the direction sought with a large enough effect; an effect the other way counts as inactive or inconclusive;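 further: 0% = full activity with enzyme and -100% = basal without enzyme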)
In short: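 Endpoint fluorogenic assay at pH 5.0: compounds (0.7 nM to 77 uM) titrated against 4 nM rice enzyme and 400 uM 4-MU-alpha-glucoside for 20 min at room temperature; NaOH/glycine stop, read ex 365/em 440 nm, Hill-fitted AC50.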

[15] = Stat Signaling Pathway (AID 446); settings: ME-180 SIE beta-lactamase reporter, IL-6 stimulated, 5 h; at 7.69 µM (top of the series) unless noted;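 further: ME-180 cervical cancer cells given 40 pM IL-6 alongside compound; SIE-controlled beta-lactamase reporter measured as 460/530 nm FRET emission ratio; on the % scale 0 is the no-effect control and ±100 the full control effect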
In short: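 FRET read-out (405 nm excitation, 460/530 nm emission) of a beta-lactamase reporter under a STAT-inducible element in ME-180 cervical carcinoma cells. Cells with compound receive 40 pM IL-6 for 5 h. Values are normalised to AC90 stimulation and AC90 JAK-inhibitor controls.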

[16] = AP1 Signaling Pathway (AID 357); settings: ME-180 AP-1-bla reporter, EGF-induced, beta-lactamase ratio, 5 h; at 7.69 µM (top of the series) unless noted
In short: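 Modulation of EGF-driven AP-1 transcription was assessed with a beta-lactamase reporter in ME-180 cells. Compound and EC50 EGF were co-incubated 5 hours at 37 °C before 2.5-hour CCF4 loading at room temperature and dual-emission reading.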

[17] = qHTS Assay for Identification of Small Molecule Antagonists for NFkB Signaling Pathway (AID 895; active means well fitted inhibition curve with a large enough effect in the signal ratio, with a control signal flat, not every such curve was filed as active; the % refers to the signal ratio; further: on the % scale 0 is the no-effect control and ±100 the full control effect)
In short: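 ME-180 NFkB-bla cells (beta-lactamase under NFkB response element), plated overnight, treated with compound then 10 pM TNF alpha (about EC50) for 5 hrs at 37 C. LiveBLAzer FRET read at 460/530 nm emission, 405 nm excitation.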

[18] = target: Muscarinic acetylcholine receptor M1 (Rattus norvegicus) (UniProt P08482); experiment: qHTS Assay for Antagonists of Acetylcholine Muscarinic M1 Receptor: Measurement of IP-One Response (AID 944; active means well fitted curve in the direction sought with a large enough effect; an effect the other way counts as inactive or inconclusive; further: nearly all actives have a fitted effect of over 75% in size)
In short: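 Read-out: HTRF competition between d2-IP1 and Eu-cryptate anti-IP1 antibody, emission 620 and 665 nm. Stimulus was carbachol, EC80 (200 nM), for 30 min in M1-CHO cells (rat receptor), after 10 min compound pre-treatment.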

[19] = target: Pyruvate kinase (Leishmania mexicana) (UniProt Q27686); experiment: qHTS Validation Assay for Inhibitors of Leishmania Mexicana Pyruvate Kinase (AID 945; active means well fitted curve in the direction sought with a large enough effect; an effect the other way counts as inactive or inconclusive;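 further: 0% = DMSO only neutral control wells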)
Chain of Pyruvate kinase (Leishmania mexicana) (Q27686 2-499 E452W): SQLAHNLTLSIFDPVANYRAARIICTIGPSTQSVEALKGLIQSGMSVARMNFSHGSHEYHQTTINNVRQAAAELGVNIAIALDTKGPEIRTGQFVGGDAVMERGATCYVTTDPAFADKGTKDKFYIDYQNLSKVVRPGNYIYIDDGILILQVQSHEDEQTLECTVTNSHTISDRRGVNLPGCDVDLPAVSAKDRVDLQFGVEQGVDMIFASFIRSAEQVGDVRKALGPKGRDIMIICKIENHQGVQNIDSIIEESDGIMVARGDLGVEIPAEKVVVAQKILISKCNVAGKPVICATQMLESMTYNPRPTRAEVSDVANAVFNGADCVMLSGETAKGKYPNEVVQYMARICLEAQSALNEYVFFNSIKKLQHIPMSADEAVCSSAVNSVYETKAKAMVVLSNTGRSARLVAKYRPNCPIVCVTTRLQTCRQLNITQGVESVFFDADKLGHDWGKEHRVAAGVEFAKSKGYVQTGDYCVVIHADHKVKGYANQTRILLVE
In short: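 The enzyme is a highly purified E451W mutant of LmPYK used at 0.2 nM. It converts 0.5 mM PEP and 0.1 mM ADP over 1 h at room temperature; product ATP is quantified by luciferase luminescence relative to DMSO controls.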

CCCCCCCCCCCCCCCC(=O)NC[C@@H](COP(=O)([O-])OCC[N+](C)(C)C)OCC
active: activity change, negative = inhibition [2] 16.7% [at 38 µM] | Potency [11] 11.2 µM
inactive: Potency [1] | Potency [3] > 46 µM | Potency [4] > 46 µM | Potency [5] | Potency [6] | outcome [7] | Potency [8] | Potency [9] | outcome [10] | outcome [12] | outcome [13] | Potency [14]

O=C(C[n+]1ccc2ccccc2c1)c1ccc2ccc3ccccc3c2c1
inactive: activity change, negative = inhibition [2] -15.5% | activity, negative = inhibition [15] 0.433% | Potency [3] > 46 µM | Potency [4] > 9.22 µM | Potency [5] | Potency [6]
active: Potency [1] 2.51 µM

O[C@H](C[C@@H]1CCCCN1)c1ccc2c(c1)oc1ccccc12
inactive: activity change, negative = inhibition [16] 6.24% | activity change, negative = inhibition [1] -10.4% [at 2.29 µM] | activity, negative = inhibition [15] 4% | Potency [3] > 46 µM | Potency [4] > 9.22 µM | Potency [6]

NC(N)=Nc1nc2ccc([N+](=O)[O-])cc2[nH]1
active: Potency [9] 3.16 µM
inactive: activity change, negative = inhibition [16] 0.0978% | activity change, negative = inhibition [2] 0.0962% | activity, negative = inhibition [15] 9.75% | Potency [3] > 46 µM | Potency [4] > 9.22 µM | Potency [5] | Potency [6]

COC(=O)[C@H]1[C@H]2C[C@H]3c4[nH]c5ccccc5c4CCN3C[C@@H]2CC[C@@H]1O
inactive: activity change, negative = inhibition [16] 3.48% [at 38 µM] and 8.69% [at 38 µM] | activity change, negative = inhibition [2] -14.1% [at 38 µM] | activity, negative = inhibition [15] 1% [at 38 µM] and -19.7% [at 38 µM] | Potency [5] | Potency [6] | outcome [7] | outcome [10] | outcome [12] | outcome [13] | Potency [14]

CCCC(c1cc(C(C)(C)C)c(O)cc1C)c1cc(C(C)(C)C)c(O)cc1C
inactive: activity change, negative = inhibition [16] 28.1% | activity change, negative = inhibition [1] -12.3% [at 2.29 µM] | activity, negative = inhibition [15] 4.1% | Potency [3] > 46 µM | Potency [4] > 9.22 µM | Potency [5] | Potency [6]

CO/N=C(\C(=O)N[C@@H]1C(=O)N2C(C(=O)O)=C(CSc3nc(=O)c(O)nn3C)CS[C@@H]12)c1csc(N)n1
inactive: activity change, negative = inhibition [16] -11.1% [at 38 µM] | activity change, negative = inhibition [2] 4.37% [at 38 µM] | Potency [3] > 46 µM | Potency [4] > 46 µM | Potency [6] | outcome [7] | Potency [17] | outcome [10] | Potency [18] | outcome [19] | outcome [12] | outcome [13] | Potency [14]

COc1ccccc1OC[C@H](O)CN1CCN(CC(=O)Nc2c(C)cccc2C)CC1
inactive: activity change, negative = inhibition [16] -8.83% [at 38 µM] | Potency [3] > 46 µM | Potency [4] > 46 µM | Potency [5] | Potency [6] | outcome [7] | outcome [10] | Potency [11] | Potency [18] | outcome [19] | outcome [12] | outcome [13] | Potency [14]

O=C(Nc1ccc2c(c1)Cc1ccccc1-2)[C@@H]1[C@H](C(=O)O)[C@]2(Cl)C(Cl)=C(Cl)[C@@]1(Cl)C2(Cl)Cl
inactive: activity change, negative = inhibition [16] 9.85% | Potency [3] > 46 µM | Potency [4] > 9.22 µM | Potency [6]
active: Potency [1] 3.16 µM

O=C(O)CCSCc1ccc(I)cc1
inactive: activity change, negative = inhibition [16] 2.76% | activity change, negative = inhibition [2] 1.51% | activity, negative = inhibition [15] 4.16% | Potency [3] > 46 µM | Potency [4] > 9.22 µM | Potency [5] | Potency [6]

Nc1ccc(-c2ccc(Nc3cc(S(=O)(=O)O)c(N)c4c3C(=O)c3ccccc3C4=O)cc2)c(S(=O)(=O)O)c1
inactive: activity change, negative = inhibition [16] 3.81% | activity change, negative = inhibition [2] -2.33% | activity, negative = inhibition [15] -2.95% | Potency [3] > 46 µM | Potency [4] > 9.22 µM | Potency [5] | Potency [6]
